Wnt act: activates Wnt/beta-catenin signaling in a reporter cell assay | activation, % at 9.35 µM | activator, plate reader | hit rate 1.2% among 300,000 | AID 743398; in the data active = activation above about 30%, passing the limit was not always enough; inconclusive = no clear call, values can overlap the other calls
hcDAF-12 act: activators of H. contortus DAF-12 nuclear receptor | HEK293 hcDAF-12 lit1-tk-luc reporter, luminescence; 0% DMSO, 100% Δ7-dafachronic acid | activation, % at 6.8 µM | hit rate 1.4% among 370,000 | AID 652067;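 active = activation above the mean of all tested compounds plus 3 SD, cut at about 5.5% in these data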
ssDAF12 agonist: activators of S. stercoralis DAF-12 nuclear receptor; HEK293 ssDAF-12/GRIP1 lit1-tk-luc reporter, luminescence; % of 3 µM dafachronic acid response; activation, % at 6.8 µM; hit rate 1% among 370,000; AID 652126;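 active = activation above the mean over all tested compounds plus 3 SD, cut at about 0.9% in these data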
hgDAF12 agonist: hgDAF-12 agonism, primary luciferase screen | HEK293 GAL4-hgDAF12 UAS-luciferase reporter, agonist luminescence; normalized to butyrate control | activation, % at 6.8 µM | hit rate 1.8% among 370,000;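 active = activation above a cutoff set at the mean of all screened compounds plus 3 SD, cut at about 10% in these data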
esBAF inh: blocks esBAF chromatin remodeling in mouse ES cells | Bmi1-luciferase knock-in reporter, 24 h; 100% = twice the neutral-well signal | reporter increase, % at 12.5 µM | hit rate 2% among 350,000 | AID 602393; in the data active = activation above about 40%; inconclusive = no clear call, values can overlap the other calls;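 also: a rise in the Bmi1 reporter signal indicates esBAF inhibition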
DAX1 StAR inh: inhibitors of DAX1 repression of SF-1 activated StAR promoter | inhibition, % at 6.8 µM | AID 652010 | HEK293T StAR-luciferase reporter, SF-1/DAX-1 repression relief | hit rate 1.1% among 370,000;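 active = inhibition above the mean over all tested compounds plus 3 SD, cut at about 3.6% in these data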;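 also: higher inhibition means more luminescence from relief of DAX-1 repression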
hgDAF12 ag: confirmation of H. glycines DAF-12 agonists; shares compounds with hgDAF12 agonist; HEK293 GAL4-hgDAF12 luciferase reporter, agonist mode; percent of butyrate response; activation, % at 6.8 µM; hit rate 80% among 3,300;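 active = mean activation over triplicate wells above the hit cutoff derived from the earlier primary screen, cut at about 11% in these data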
LXR ag 2: activates human LXR-beta, counter-screen for DAF-12 agonists. shares compounds with hgDAF12 agonist. HEK293 Gal4-LXR luciferase reporter, 24 h. activation, % at 6.8 µM. 3,300 tested, under 10 active. AID 743051;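 active = mean activation of the triplicate above a set limit carried over from the primary screen, none filed active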
Target sequence (P55055 whole entry, looked up, the tested form may be a part): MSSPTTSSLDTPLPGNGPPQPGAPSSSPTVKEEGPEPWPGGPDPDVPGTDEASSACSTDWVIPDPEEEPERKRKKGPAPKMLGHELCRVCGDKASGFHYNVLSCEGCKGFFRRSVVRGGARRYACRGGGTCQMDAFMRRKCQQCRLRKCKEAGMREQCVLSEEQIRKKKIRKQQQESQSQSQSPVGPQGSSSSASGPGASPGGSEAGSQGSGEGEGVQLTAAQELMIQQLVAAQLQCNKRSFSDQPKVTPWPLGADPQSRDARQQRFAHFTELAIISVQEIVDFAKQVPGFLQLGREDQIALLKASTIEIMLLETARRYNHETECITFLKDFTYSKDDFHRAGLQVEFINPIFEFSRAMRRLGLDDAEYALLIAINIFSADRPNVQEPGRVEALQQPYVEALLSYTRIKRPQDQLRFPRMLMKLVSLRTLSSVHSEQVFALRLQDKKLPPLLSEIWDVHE
Numbers stand for hits. Compounds with a hit are over-represented: about 4.2% of the library has one in this group of screens.

Screening COc1ccc2oc(-c3ccco3)cc(=O)c2c1 returned Wnt act 38.2, hcDAF-12 act inactive, ssDAF12 agonist inactive, hgDAF12 agonist 18.7, esBAF inh inactive, DAX1 StAR inh 4.5, hgDAF12 ag 14.4 and LXR ag 2 inactive.
For Cc1ccc2nc(-c3ccc(NC(=O)CN4C(=O)NC(C)(c5ccc(OC(F)F)cc5)C4=O)cc3)sc2c1 (stereo unspecified) the results were Wnt act inactive, hcDAF-12 act 5.8, ssDAF12 agonist inactive, hgDAF12 agonist 15, DAX1 StAR inh inactive, hgDAF12 ag 14 and LXR ag 2 inactive.
Screening C[C@@H]1CN([C@H](C)CO)C(=O)c2cc(NC(=O)c3ccncc3)ccc2O[C@@H]1CN(C)S(=O)(=O)c1ccc(F)cc1 returned esBAF inh inactive.
Screening C[C@H](CO)N1C[C@H](C)[C@@H](CN(C)S(C)(=O)=O)Oc2ncc(C#CCN(C)C)cc2C1=O returned esBAF inh inactive.
For Cc1ccc(C)c2nc3sc(C(=O)N4CCOCC4)c(N)c3cc12 the results were Wnt act inactive, hcDAF-12 act inactive, ssDAF12 agonist inactive, hgDAF12 agonist 21.1, DAX1 StAR inh inactive, hgDAF12 ag 11.3 and LXR ag 2 inactive.
`O=c1[nH]cnc2cc(-c3ccccc3)sc12` gave hcDAF-12 act inactive, ssDAF12 agonist inactive, hgDAF12 agonist 13, esBAF inh 42, DAX1 StAR inh inactive, hgDAF12 ag 11 and LXR ag 2 inactive.
For c1cc2c(cc1-c1csc(NNC3=NCCCCC3)n1)OCCO2 the results were Wnt act inactive, hcDAF-12 act inactive, ssDAF12 agonist inactive, hgDAF12 agonist 14.9, DAX1 StAR inh inactive, hgDAF12 ag inactive and LXR ag 2 inactive.
Screening Cc1ccc(N2Cc3ccccc3C2=S)cc1 returned Wnt act inactive, hcDAF-12 act inactive, ssDAF12 agonist inactive, hgDAF12 agonist 20.8, esBAF inh 72.8, DAX1 StAR inh inactive, hgDAF12 ag 19.8 and LXR ag 2 inactive.
Cc1ccc2nc(NC(=O)C3CC3C)sc2c1 (stereo unspecified) was read as Wnt act inactive, hcDAF-12 act inactive, ssDAF12 agonist inactive, hgDAF12 agonist 14.2, esBAF inh 71.7, DAX1 StAR inh inactive, hgDAF12 ag 11.9 and LXR ag 2 inactive.
For CCC(=O)NNC(=O)CCC(=O)Nc1ccc(C)cc1C the results were Wnt act inactive, hcDAF-12 act inactive, ssDAF12 agonist inactive, hgDAF12 agonist inactive, esBAF inh inactive and DAX1 StAR inh inactive.
Screening CO[C@@H]1CN(C)C(=O)c2ccc(NC(=O)C3CCOCC3)cc2OC[C@@H](C)N(Cc2nccs2)C[C@@H]1C returned esBAF inh inactive.
For CC(=O)NC(Cc1c[nH]c2ccccc12)C(=O)OCC(=O)Nc1ccc2c(c1)OCO2 (stereo unspecified) the results were Wnt act inactive, hcDAF-12 act inactive, ssDAF12 agonist inactive, hgDAF12 agonist inactive, esBAF inh inactive and DAX1 StAR inh inactive.
`CN(C(=O)CCc1nnc(CCCCc2ccccc2)o1)C1CCOCC1` gave Wnt act inactive, hcDAF-12 act inactive, ssDAF12 agonist inactive, hgDAF12 agonist inactive and DAX1 StAR inh inactive.
Screening O=C(CSc1ncnc2c1cnn2-c1ccccc1)Nc1ccccc1 returned Wnt act inactive, hcDAF-12 act inactive, ssDAF12 agonist inactive, hgDAF12 agonist inactive, esBAF inh inactive and DAX1 StAR inh inactive.
For Cc1cccc(NC(=S)NNC(=O)c2ccc3c(c2)OCO3)c1 the results were hcDAF-12 act inactive, ssDAF12 agonist inactive, hgDAF12 agonist 18, DAX1 StAR inh 3.9, hgDAF12 ag 13 and LXR ag 2 inactive.
O=C(Nc1ccccc1)c1ccc2c(c1)OCCO2 was read as hcDAF-12 act 5.8, ssDAF12 agonist inactive, hgDAF12 agonist 13, esBAF inh inactive, DAX1 StAR inh inactive, hgDAF12 ag 13 and LXR ag 2 inactive.
Screening O=c1[nH]cccc1-c1nc2ccccc2[nH]1 returned Wnt act inactive, hcDAF-12 act inactive, ssDAF12 agonist inactive, hgDAF12 agonist inactive, esBAF inh inactive and DAX1 StAR inh inactive.

Source: PubChem (several laboratories)
